Laboratory results taken from PubChem BioAssay AID1259415 (National Center for Advancing Translational Sciences (NCATS), 2018).
Values joined by “and” are separate entries in the source; they are usually repeats but may differ in a detail not shown here. Equal entries are not always repeated. Out of some 410,000 compounds screened, about 18,000 (4.4%) were called active. About 7% were inconclusive and are not listed. The entries come from a sample that favours actives as a whole. A number with no mark means an inactive call. No stated cut-off is given here; in the data, active means activity change below about -60%; inconclusive means no clear call, values can overlap the other calls; inactive means above about -39%.

assay: qHTS Assay for inhibitors of the human cytomegalovirus (HCMV); details: HFF cells, HCMV-luciferase reporter, 72 h; at 57.5 µM; hits give low values
Outline: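 Two-dose cell screen: HFF monolayers treated with compounds and infected with luciferase-expressing HCMV at 1 PFU/cell, 72 h at 37C, then lysed for luciferase measurement.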
On the % scale 0 is the no-effect control and ±100 the full control effect.

Compound | activity change, negative = inhibition
O=C1c2ccccc2C(=O)N1CCOc1ccc(F)cc1 | -3.7%
CCn1c(=O)c2cc(C(=O)NCCc3ccc(Cl)cc3)sc2c2ccccc21 | -0.35%
COc1ccc(S(=O)(=O)N2CCOCC2)cc1NC(=O)CSc1nnc(NC2CC2)s1 | 18.1%
CCOc1cccc(=NC2CCCCC2)c2c(C)[nH]c(C)c12 | -110% (active)
COc1ccc(NC(=O)c2sc(=O)n(Cc3ccc(S(=O)(=O)N(C)C)cc3)c2C)cc1 | -0.573%
Cc1ccc(N(CC(=O)NCC(C)c2ccccc2)S(=O)(=O)N(C)C)cc1 (stereo not given) | -6.91%
O=C1OCC2=C1C(c1ccc(Cl)cc1)c1cc3c(cc1O2)OCO3 (stereo not given) | 37.6%
CC(=O)N1CCc2cc(S(=O)(=O)Nc3ccccc3N3CCN(C)CC3)ccc21 | -37.8%
CCOC(=O)c1c(C)[nH]c(C)c1S(=O)(=O)N(C)CC(=O)N1CCN(c2ccccc2)CC1 | -3.36%
NC(=O)Nc1ccc(C(=O)OCC(=O)NC2CCCc3ccccc32)cc1 (stereo not given) | -25.3%
Cc1[nH]c2ccccc2c1C(c1ccccc1)c1cccs1 (stereo not given) | -20.6%
Clc1cccc(-n2ncc3c(NCCc4ccccc4)ncnc32)c1 | 41.5%
COc1ccc(NC(=O)NC(C)c2c(-n3cccc3)sc(C)c2C)cc1OC (stereo not given) | -77.2% (active)
Cc1cccc(NS(=O)(=O)c2cc(Cl)ccc2Cl)n1 | -15.4%
COc1ccc(-c2noc(CSc3nc4ccc(C)cc4[nH]3)n2)cc1 | -38.7%
COc1cccc(N2CC(NC(=O)/C=C\c3ccccc3)CC2=O)c1 (stereo not given) | 81.9%
Cc1cc(C)c2oc(C(=O)Nc3c(C(=O)Nc4ccccc4)oc4ccccc34)cc(=O)c2c1 | 8.41%
Cc1noc2ncnc(NCc3ccccc3Cl)c12 | -26.2%
COc1ccc(CCNc2ncnc3c2cnn3-c2ccc(C)cc2)cc1 | -8.18%
CC(C)CCN(C(=O)c1csnn1)C(C(=O)NC1CCCC1)c1ccccc1 (stereo not given) | 19.1%
Cc1ccc(N2C(=O)C(CC(=O)Nc3cccc(F)c3)N(CCc3ccncc3)C2=O)cc1 (stereo not given) | -29.9%
CC(=O)Nc1ccc(C(=O)OCC(=O)Nc2ccc([N+](=O)[O-])cc2C(F)(F)F)cc1 | -34.7%
N#Cc1cccc(NC(=O)COC(=O)c2ccccc2C(=O)c2ccc(Cl)c([N+](=O)[O-])c2)c1 | -99.2% (active)

Compound | activity change, negative = inhibition
C/C(N)=C(/C#N)C(=O)COC(=O)C1=NN(c2ccccc2)C(=O)CC1 | 36.4%
Cc1c(Cl)c([N+](=O)[O-])nn1Cc1ccc(C(=O)N/N=C\c2cc(Cl)ccc2O)o1 | -93.7% (active)
COc1ccc(Cc2nnc(SC)[nH]c2=O)cc1 | -30.1%
CC(C)=N/N=C1/NC(=O)C(Cc2ccccc2)S1 (stereo not given) | 29.3%
CCOC(=O)c1ccc(NC(=O)CCS(=O)(=O)c2ccc3c(c2)oc(=O)n3C)cc1 | 0.775%
Cc1[nH]c2ccccc2c1C(=O)CN1CC(C)CC(C)C1 (stereo not given) | 9.64%
COc1ccc(C(=O)Nc2ccc3nc(N4CCCCC4)cc(C)c3c2)cc1OC | -31.4% and -29.2%
Cc1ccc(C)c(Oc2c(C(F)(F)F)oc3c(CN4CCN(C)CC4)c(O)ccc3c2=O)c1 | -2.3%
COc1ccccc1OCC(O)CN1CCOCC1 (stereo not given) | -100% (active)
Cc1ccc(C)c(N2CCN(C(=O)Cc3c(C(=O)O)c(C)cn3C)CC2)c1 | 7.89%
CC1CCc2noc(NC(=O)c3ccc([N+](=O)[O-])cc3)c2C1 (stereo not given) | 26.6%
Cc1cccc(NC(c2cccc(F)c2)c2ccc3ccc(C)nc3c2O)n1 (stereo not given) | 84.7%
Cc1ccc(-n2c(=O)c3cccnc3n2CC(=O)NCc2ccc(F)cc2)cc1C | -0.36%
O=C(Nc1ccc(OCC(=O)N2CCOCC2)cc1)c1cc(F)c(F)cc1Cl | 4.25%
CC1CCCCN1S(=O)(=O)c1ccc(F)c(C(=O)Nc2ccccc2C(F)(F)F)c1 (stereo not given) | 11%
Cc1ccc(Cc2nnc(SCC(=O)Nc3ccccc3C)[nH]c2=O)cc1 | -1.67%
Cc1ccc(C(=O)N2c3ncnn3C3(CCCCC3)[C@@H]3CCCC[C@@H]32)cc1 | -15.5%
COc1ccc(NC(=O)C2(C)Cc3c(-c4cccc(NC(C)=O)c4)ccnc3O2)cc1 (stereo not given) | -77.2% (active)
COc1ccc(Cc2nnc(N/N=C/c3ccccc3O)[nH]c2=O)cc1OC | -97.9% (active)
CCOC(=O)c1ccc2c(c1)N(Cc1cccc(OC)c1)C(=O)c1ccccc1S2(=O)=O | 41.8%
CCOC(=O)c1ccccc1NC(=O)CCc1c(C)nc2c(c1C)c(=O)n(C)c(=O)n2C | 5.18%
CCCCCCCCCCCCn1ccc(=N)cc1 | -96.6% (active)
